Source: PubChem BioAssay
Only some compounds are listed: those with a hit (about 22% of all), similar ones and a draw of the others.
Pf growth 48h: P. falciparum growth inhibition at 48 hours (one generation); actives 5.9% (n = 310,000); Potency, µM (top dose mostly 28.7 µM), actives largely listed as inhibitors; AID 504832; P. falciparum luciferase growth in erythrocytes, 48 h
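In quantitative HTS format, infected erythrocytes bearing luciferase-reporter parasites were treated for a single generation at 37 C. Luminescence after adding detection reagent served as the growth measure.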
LmPK inhibitor: LmPK (Leishmania mexicana) enzyme inhibition; purified LmPK, Kinase-Glo ATP luminescence, 1 h; actives 0.37% (n = 290,000); Potency, µM (series often up to 57.5 µM), most hits filed as inhibitors; Q27686
Target sequence (Q27686 whole entry, looked up): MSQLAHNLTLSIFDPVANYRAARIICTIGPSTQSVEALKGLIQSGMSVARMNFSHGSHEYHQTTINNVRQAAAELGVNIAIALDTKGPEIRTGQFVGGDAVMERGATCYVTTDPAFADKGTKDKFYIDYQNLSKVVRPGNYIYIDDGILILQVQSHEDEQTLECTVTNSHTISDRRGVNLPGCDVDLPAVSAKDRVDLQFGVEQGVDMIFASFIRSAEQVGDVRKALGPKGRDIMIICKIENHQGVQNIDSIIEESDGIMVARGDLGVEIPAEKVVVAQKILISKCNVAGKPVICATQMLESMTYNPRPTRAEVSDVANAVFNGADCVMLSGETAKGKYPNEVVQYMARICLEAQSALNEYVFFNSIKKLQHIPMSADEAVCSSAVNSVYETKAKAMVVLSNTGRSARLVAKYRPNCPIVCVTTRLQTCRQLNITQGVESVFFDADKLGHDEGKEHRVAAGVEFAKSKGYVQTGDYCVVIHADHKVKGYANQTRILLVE
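Screened at intermediate enzyme activity to detect both inhibitors and activators: LmPK at 0.1 nM, with a 0.5 nM enzyme column as activation reference. PEP 0.5 mM, ADP 0.1 mM; ATP detected by luminescence after 1 h.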
Shiga inhibitor: inhibitors of Shiga toxin in Vero cells; Vero cells, Shiga toxin protein synthesis inhibition reporter; inhibition, % at 38.7 µM; actives 9.2% (n = 290,000); AID 2315; in the data active means inhibition mostly above about 28%, no sharp cut-off; inactive means mostly below about 43%
Cycloheximide cs: counter-screen hit for Shiga toxin inhibitors, cycloheximide; actives 12% (n = 300,000); max response, %; AID 2314; cell reporter, cycloheximide protein synthesis inhibition counterscreen; in the data active means max response mostly above about 13%, no sharp cut-off; inactive means mostly below about 14%; further: read at 38.3 µM for the half of the compounds with a filed dose
Pf growth 96h: inhibits malaria parasite growth, 96 h; actives 6.9% (n = 320,000); P. falciparum luciferase reporter growth, 96 h; AID 504834; Potency, µM (highest dose often 28.7 µM), most hits filed as inhibitors
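Delayed-death screen, second-generation endpoint: infected erythrocytes, 2% hematocrit, 0.05% parasitemia final; 96 hours at 37 C, 5% CO2; luciferase detection reagent; luminescence decrease equals reduced growth.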
Numbers stand for hits; n = inactive; u = inconclusive; x = no result shown; + = active, no number; [ ] = remark or other dose. Unless noted, the call rests on the fitted dose curve; in most records, active means well fitted inhibition curve with a large enough effect; inconclusive means small, poorly fitted or top-dose-only effect, or another doubt; inactive means no such curve, though single readings can be large or run the other way.

SMILES	Pf growth 48h	LmPK inhibitor	Shiga inhibitor	Cycloheximide cs	Pf growth 96h
Nc1cc(C(F)(F)F)ccc1OCC1CCCO1 (stereo not given)	n	n	20.9	25.6	n
COc1ccc(Cl)cc1NCC(=O)Nc1ccc(OC)c(S(=O)(=O)N2CCCCC2)c1	9.28µM	x	x	x	u
Cc1cc(NC(=O)CN2C(=O)CCSc3ccccc32)no1	n	n[11.5 µM]	n	n	u
CC(C)C[C@@H](CSc1ccc(Br)cc1)N1CCN(CCc2ccccc2)CCC1=O	u	n	n	n	u
NC(=O)C1CCN(C(=O)COCc2cc(-c3ccc4c(c3)OCO4)on2)CC1	n	n	n	n	n
C(=N\N(c1ccccc1)c1ccccc1)/c1ccc(N2CCOCC2)s1	u	n	n	n	8.3µM
CN(C)S(=O)(=O)c1ccc(N2CCCC2)c(C(=O)N2CCC(C(N)=O)CC2)c1	n	x	x	x	u
N#Cc1cc(C(=O)c2cc(Br)ccc2O)cn(C2CCCCC2)c1=O	1.5µM	n	n	n	1µM
COc1ccc2c(c1)CCc1c(C(=O)NCc3ccco3)noc1-2	n	n	67	34	u
CCCc1nc2oc3ccccc3c(=O)c2c(=O)n1-c1ccccc1	n	n	55	33	n
CCN1CCN(C(=O)c2ccc3c(c2)N(Cc2ccccc2)C(=O)c2ccccc2S3(=O)=O)CC1	6.6µM	n	n	n	n
CCCN1CCC(=O)N([C@H](CSc2ccc(OC)cc2)CC(C)C)CC1	u	n	71.0	26.8	u
COc1ccc(Nc2c(-c3ccco3)nc3cccc(C)n23)cc1	n	n	n	n	2.6µM
CC(=O)NC12CC3CC(C1)CC(C(=O)Nc1nccs1)(C3)C2	u	n	n	n	6.57µM
O=C(NCC1CCCO1)/C(=C\c1ccc(Cl)cc1)NC(=O)c1ccccc1 (stereo not given)	n	n	n	n	0.83µM
Cc1ccc(C(C)C)c(OCc2ccc(C(=O)N/N=C/c3ccc(O)c(O)c3)cc2)c1	u	n	59	14	u
FC(F)(F)c1ccc(C2[C@H]3CN(Cc4cccnc4)[C@H](c4ccccc4)C34CC2(c2cccnc2)C4)cc1 (stereo not given in full)	1.9µM	n	n	n	1.5µM
Cc1cc(OCC(=O)O/N=C(\N)c2ccccc2)ccc1Br	n	n	+	33.2	n
COc1ccc(C[C@H]2CN3C(=NC[C@@H]3Cc3ccccc3)N2CCNC(=O)c2ccc(C)c(Br)c2)cc1	u	n	n	n	5.2µM
COc1cc(CN2CCNC(=O)C2CC(=O)N(Cc2nccn2C)C(C)C)cc(OC)c1 (stereo not given)	n	n	n	n	n
COc1cc(/C=N/NC(=O)c2cccc3ccccc23)cc(OC)c1O	n	n	n	n	u
O=C(Nc1cccc(S(=O)(=O)N2CCCCC2)c1)C1CC(=O)N(c2ccc3c(c2)OCCO3)C1 (stereo not given)	u	n	n	n	u
Cn1c(O)c(N=NC(=S)Nc2ccccc2F)c2cc(S(=O)(=O)N3CCOCC3)ccc21	u	n	n	n	u
COc1cccc(-c2nnc(SCC(=O)N3CC(C)CC(C)C3)o2)c1 (stereo not given)	x	n	n	n	u
O=C(C1CC(c2ccccc2O)=NO1)N1CCCCC1 (stereo not given)	n	n	133	48	x
SMILES	Pf growth 48h	LmPK inhibitor	Shiga inhibitor	Cycloheximide cs	Pf growth 96h
C/C(=N\NC(=S)NCc1ccccc1)c1ccc2c(c1)OCCO2	n	n	92.8	n	u
COc1ccccc1N(CC(=O)NCc1ccccc1)C(=O)CCC(=O)Nc1nccs1	n	n	n	n	n
CCCC[n+]1c(C)sc2ccc(C)cc21	n	n	n	n	4.65µM
N[C@H](CSSC[C@@H](N)C(=O)O)C(=O)O	x	x	n	n	x
COc1ccc(Cn2c(=S)[nH]c3cc(OC)c(OC)cc3c2=O)cc1	n[5.75 µM]	n	n	31	u
COc1ccc(NC(=O)N[C@@H](Cc2ccccc2)C(=O)NN)cc1	u	n	n	n	u
CCOC(=O)COc1cc2oc(=O)cc(C)c2cc1[N+](=O)[O-]	n	n	n	n	n
CCOc1cc(CNCC(C)C)cc(Cl)c1OCc1ccccc1	13µM	n	n	n	5.2µM
Cn1c(=O)c(C(=O)COC(=O)c2cc(C(F)(F)F)nc3ccccc23)c(N)n(Cc2ccccc2)c1=O	12µM	n	n	n	u
CCNS(=O)(=O)c1ccc(NC(=O)c2ccc(Cn3cc([N+](=O)[O-])cn3)o2)cc1	u	n	n	n	u
O=C(N/N=C/c1cccc(O)c1)c1ccccc1O	n	u	68	49	n
Cc1ccc(C)c(N(CC(=O)NCCc2ccccc2)C(=O)CCC(=O)Nc2ccccn2)c1	n	n	n	n	n
Cc1ccc(/C=C/C(=O)NC2=NCCS2)cc1	n	n	92	70	u
CC(=O)c1cnc2cc(-c3ccc(Cl)cc3)nn2c1C	x	n	55.8	21.3	n
C/C(=N\NC(=O)CN1CCN(Cc2ccc(C)cc2)CC1)c1ccncc1	n	n	n	n	n
CCC1=C(OC(=O)N(CC)CC)N2C(=O)OC(=NCC3CC3)[C@]2(C)[C@H]2C1=CC[C@H]1C(=O)N(CC)C(=O)[C@H]12	10.4µM	n	n	n	u
O=C(/C=C/c1cccc(O)c1)c1ccc(N2CCOCC2)cc1	n	n	102	38	u
Cn1c(-c2ccc(Br)o2)nc2cc(Br)ccc21	n	n	103.7	51.8	n
CCc1ccc(/C=C2\SC(N3CCCC3)=NC2=O)cc1	u	n	n	n	n
O=C(O)c1cccc(-n2cccc2/C=C2/SC(=O)N(CC(=O)N3CCCC3)C2=O)c1	n	n	n	n	n
O=C(O)COc1ccc(C(NC(=O)c2c(F)cccc2F)NC(=O)c2c(F)cccc2F)cc1	x	n	n	n	n
CSc1ncccc1C(=O)N1CCCC(CCC(=O)NCc2ccc(F)c(F)c2)C1 (stereo not given)	u	n	n	n	u
c1nc2nc(Nc3ccc(N4CCOCC4)cc3)nc(NC3CCCCC3)c2[nH]1	x	x	n	n	x
O=[N+]([O-])c1ccc(OCC(O)CN(C2CCCCC2)C2CCCCC2)cc1 (stereo not given)	u	n	n	n	u
CCOc1ccc(NC(=O)c2ccc(Cl)c(NC(=O)c3ccco3)c2)cc1	n	n	n	n	u
SMILES	Pf growth 48h	LmPK inhibitor	Shiga inhibitor	Cycloheximide cs	Pf growth 96h
CC(C)c1ccc(NC(=O)NN2CCOCC2)cc1	n	n[11.5 µM]	138.2	42.6	n
Cl/C(=C\n1cncn1)c1ccc(Cl)cc1Cl	n	x	x	x	n
CCn1ccnc1CN(C)Cc1cn(-c2ccccc2)nc1-c1ccc(OC)cc1F	n	n	n	n	u
Cc1ccccc1NC(=O)c1sc(NC(=O)C2CC2)nc1C	u	n	n	11.3	n
CCOC(=O)c1c(C)[nH]c(C(=O)OCC(=O)NCCc2ccc(OCC)c(OCC)c2)c1C	13.1µM	x	x	x	u
CCN(CC)c1ccc(NC(=O)COc2ccc(C#N)cc2)cc1S(=O)(=O)Nc1ccc(OC)cc1	u	n	n	n	10.4µM
CCOc1cccc2sc(NC(=O)CC)nc12	x	n	n	n	n
Cc1ccc(N2C(=O)/C(=C/c3ccco3)SC2=S)cc1	n	n	n	16	n
